What was measured:
Assay in all cases: PBM binding z-score (relative to random genomic background probes); higher = stronger binding; sequences stand for … in GC…GCGATTGACAGCGTAGAATGAAGG
[1] = tested on: PPARg:RXRa IVT, anti-PPARg (NR concentration 270 nM, RXRa partner concentration 90 nM)
How it was run: (§1)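 Probes were double-stranded and carried 34-nt variable regions with direct-repeat seeds, single-nucleotide variants, half-site ablations and random human genomic background sequences, printed on custom Agilent 4×180K protein-binding microarrays. Arrays were incubated 1 h with ligand-free nuclear receptor dimers in PBS pH 7.4, 2% milk, 0.02% Triton X-100, 1 mM DTT, 0.2 mg/mL BSA and 0.4 mg/ml salmon testes DNA. Antibodies against each partner (one per run) detected binding, and scanned fluorescence was regression-normalized. Binding z-scores use the random background probes as reference.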

[2] = tested on: PPARg DBDmut:RXRa IVT, anti-PPARg (DBD mutation: PPARg1 K132A/R137A, NR concentration 270 nM, RXRa partner concentration 90 nM)
How it was run: as §1

[3] = tested on: PPARg DBDmut IVT, anti-PPARg (DBD mutation: PPARg1 K132A/R137A, NR concentration 270 nM)
How it was run: as §1

[4] = tested on: PPARg homodimer (NR concentration 180 nM)
How it was run: as §1

[5] = tested on: PXR:RXRa (NR concentration 270 nM, RXRa partner concentration 90 nM)
How it was run: as §1

[6] = tested on: PXR homodimer (NR concentration 270 nM)
How it was run: as §1

[7] = tested on: RARa:RXR (NR concentration 270 nM, RXRa partner concentration 90 nM)
How it was run: as §1

[8] = tested on: RARa homodimer (NR concentration 270 nM)
How it was run: as §1

[9] = tested on: RARb:RXRa (NR concentration 270 nM, RXRa partner concentration 90 nM)
How it was run: as §1

[10] = tested on: RARb homodimer (NR concentration 270 nM)
How it was run: as §1

Sequence	PBM binding z-score [1]	PBM binding z-score [2]	PBM binding z-score [3]	PBM binding z-score [4]	PBM binding z-score [5]	PBM binding z-score [6]	PBM binding z-score [7]	PBM binding z-score [8]	PBM binding z-score [9]	PBM binding z-score [10]
AATACAAGGTCATCGTAGGCCAGAGTACGCACAG	4.7	0.979	1.37	2.81	4.87	2.13	4.63	1.33	5.15	4.19
TCTCGGAGGACACCAAAGGTCAGAGCTCGACATC	1.71	-0.171	-0.615	3.42	4.41	0.454	4.86	1.44	4.21	4.64
CCTACTGGGCCAAAAAGTTCATTGATGCCGATAA	2.64	-1.13	-0.236	1.35	2.98	9.58	1.23	0.294	2.24	2.64
CCTACTGGTCCAAGGTCATTGATCAGTCAAAGCA	1.68	-0.223	-0.605	3.61	4.18	2.61	4.13	1.23	3.33	3.76
TCTAGTTGGTCACGGAGGGCACACACGACGGGTA	2.85	0.649	0.752	1.2	1.11	0.255	1.01	0.42	2.35	2.28
ATCGAAAGGTCCAAGGTGAGTATACCCACCCGAA	0.666	0.0343	0.185	0.369	0.0935	-0.107	0.511	0.706	1.49	0.938
GCTAGTTGGTCAGTAAAAGGTGACACACCGGTCG	1.63	-1.22	-1.06	0.86	0.431	-0.523	1.07	0.0812	1.83	2.45
CGTCCAAGGTTAAGGTCAGTGAAAGAGACTCGAA	2.04	-0.847	-0.494	3.1	2.73	1.01	3.56	0.781	4.16	3.58
TCTTGTAGATCAATAGAAGTTAAGAAAGTGCGCT	0.217	0.211	1.07	0.551	0.615	0.29	0.734	0.368	0.0854	-0.511
TCTCGGAGGACACAAAGGTCAGAGCTTTCCAGAG	2.39	-0.467	-0.672	2.65	4.46	3.76	4.59	1.37	4.22	4.77
ATATGTAGGTTAGCTGGGGTCCTTCAGACTAGGC	5.77	1.74	2.65	1.13	1.33	0.206	2.3	0.538	0.851	0.736
CGTCCAAGGTCAAAGGTCAATGAAGAGATGACGG	6.01	0.925	0.0116	3.92	7.05	1.95	8.9	1.95	6.08	5.56
CCTTACGGGTCACTCCAGGTTATATCATCGGAGT	3.56	0.671	-0.354	1.62	5.16	0.444	3.62	0.321	3.69	3.31
AGAATGAGGTCATTAAGATCAGGGAATTGCGGTC	6.13	2.24	0.816	3.54	5.46	5.08	5.31	0.745	4.79	3.96
TACCCTAGGTCATGGGCCAGTATACCACGCGAAC	3.86	1.09	0.696	2.52	2.07	0.812	3.19	0.836	4.11	3.19
ATATGTAGGTTAAGCGTCATTCAGGTTGGTTCGC	7.49	1.71	1.99	1.04	0.685	-0.178	0.705	0.512	1.17	0.88
TAGCCTAGGTCATGGGCCAGTGTACCACGCGAAC	3.43	0.332	0.203	1.42	1.6	-0.511	2.86	-0.252	4.01	3.09
CGTCAAACTTCAACTAAGGTAACGTAAAGCACGC	0.514	0.469	0.79	0.684	0.396	0.0401	0.922	1.05	0.391	0.665
AGAATGAGGTTACCAAAGGTCAGGGAAACGCTTG	4.54	1.08	0.912	4.43	6.1	1.49	6.53	1.28	4.91	5.13
CCTACTGGGCCAAAAAGGTCATTGATGCCGATAA	3.76	-0.582	-0.854	3.07	4.63	3.96	4.97	0.857	3.97	4.43
CCTTACGGGTAACGAGGTTATAGCACGACGAGCG	1.82	-0.344	-1.05	0.604	0.822	0.153	1.3	0.476	0.589	0.484
TAGCCTAGGTCATGCGGCCCAGTATAGTGTCGGC	2.78	-0.45	-0.404	0.605	1.27	-0.926	2.1	-0.495	3.72	2.78
CGAACTAGGTCATCCAGGTCAGTGAATACATTGA	8.34	6.69	1.38	4.66	3.99	7.58	3.63	1.17	4.3	4.14
GATATAGGGTCAGCTAGAGGCCAGAGTATGGAAA	3.12	0.476	0.427	1.99	3.23	0.376	4.57	0.593	4.34	3.75
